We go through seven compounds from PubChem BioAssay (NCATS).

Structures are written as SMILES. Several values for one entry are separate records, joined by “and”; a condition that tells them apart may be missing. Equal entries are not always repeated. Inconclusive results are not listed. Activity calls are given as the source filed them. Unless noted, calls follow the shape of the dose curve; as a rule, active = well fitted curve in the direction sought with a large enough effect; inconclusive = small, poorly fitted or top-dose-only effect, or another doubt; inactive = no such curve, though single readings can be large; an effect the other way counts as inactive or inconclusive.

Assay [1] deals with DNA repair nuclease/redox regulator APEX1 (Homo sapiens) (UniProt P27695). Kind of assay: qHTS Validation Assay for Inhibitors of the Human Apurinic/apyrimidinic Endonuclease 1 (APE1) (AID 1705;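 also: TAMRA fluorescence gain over two minutes as APE1 cuts a quenched THF abasic duplex; % is scaled to controls: 0 for no effect and ±100 for the full control effect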). A digest of the protocol: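 Read-out: TAMRA fluorescence (525 nm ex, 598 nm em) from cleavage of a quenched THF abasic-site duplex, 50 nM final; activity taken as intensity change between third and first of three reads 60 s apart.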

Assay [2] is described as follows: Counterscreen for APE1 Inhibitors: Fluorescent Dye Displacement Validation Assay (AID 1707).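 Also: plate controls were ThO with dsDNA and no compound for no effect and ThO without dsDNA for full effect.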 An outline of the steps:
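Thiazole Orange (250 nM) bound to 50 nM TAMRA-labelled dsDNA with tetrahydrofuran abasic site; displacement by DNA-binding compounds lowers fluorescence. Buffer 50 mM Tris-HCl pH 7.5, 50 mM NaCl, 2 mM MgCl2, 0.01% Tween-20; endpoint read at 480/540 nm.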

The target of assay [3] is Endonuclease 4 (Escherichia coli (strain K12)) (UniProt P0A6C1). Kind of assay: Counterscreen for APE1 Inhibitors: qHTS Validation Assay for Inhibitors of Endonuclease IV (AID 1708). Also: % is scaled to controls: 0 for no effect and ±100 for the full control effect. An outline of the steps:
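Enzymatic AP-site incision assay using a double-stranded THF substrate labelled with TAMRA and BHQ-2; released fluorescence signals activity. Enzyme 2 nM, substrate 50 nM, 15 min compound preincubation.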

The nature of assay [4]: qHTS for differential inhibitors of proliferation of Plasmodium falciparum line 7G8 (AID 1815).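 Also: parasite growth measured after three days of incubation.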 Also: potency is read from the fitted curve at half-maximal effect.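 As to activity change, negative = inhibition: plate controls were vehicle wells for no effect and reference inhibitor wells for full effect.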 For orientation: Quantitative high-throughput screening tests each substance at several concentrations.
Assay [5] is described as follows: qHTS for differential inhibitors of proliferation of Plasmodium falciparum line GB4 (AID 1816).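 Also: parasite growth measured after 72 h incubation.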 Also: potency is read from the fitted curve at half-maximal effect.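 As to activity change, negative = inhibition: 0% = vehicle DMSO and -100% = reference inhibitor.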 As to conditions: Potency: Plasmodium falciparum GB4 proliferation inhibition.
Assay [6] in a line: qHTS for differential inhibitors of proliferation of Plasmodium falciparum line 3D7 (AID 1876).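 Also: parasite growth measured after three days of culture; 0% = vehicle wells and -100% = reference inhibitor wells.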
The nature of assay [7]: qHTS for differential inhibitors of proliferation of Plasmodium falciparum line D10 (AID 1877).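 Also: parasites grown with compound for 72 h before DNA staining.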 Also: potency is read from the fitted curve at half-maximal effect.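 As to activity change, negative = inhibition: plate controls were vehicle wells for no effect and reference inhibitor wells for full effect.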
A short description of assay [8]: qHTS for differential inhibitors of proliferation of Plasmodium falciparum line Dd2 (AID 1882). Also: nearly all actives have a fitted effect of over 65% in size. Also: potency is read from the fitted curve at half-maximal effect.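 As to activity change, negative = inhibition: compound exposure of 72 h on infected erythrocytes; plate controls were DMSO vehicle for no effect and 0.29 µM artemisinin for full effect.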 As to conditions: Potency: Plasmodium falciparum Dd2 proliferation inhibition. An outline of the steps:
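SYBR Green I DNA fluorescence read-out, ex 485/em 535 nm. Signals were normalized to 0.29 uM artemisinin and DMSO wells, then corrected using vehicle-only plates flanking each stack. Parasite growth ran 72 h in erythrocytes before lysis.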

The nature of assay [9]: qHTS for differential inhibitors of proliferation of Plasmodium falciparum line W2 (AID 1883).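 Also: parasites grown with compound for 72 h before lysis and staining.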 Also: potency is read from the fitted curve at half-maximal effect.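 As to activity change, negative = inhibition: 0% = vehicle wells and -100% = control inhibitor wells.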 As to conditions: Potency: Plasmodium falciparum W2 proliferation inhibition.
Assay [10] in a line: qHTS for differential inhibitors of proliferation of Plasmodium falciparum line HB3 (AID 1886).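 Also: parasites grown with compound for 72 h before SYBR Green readout; plate controls were vehicle for no effect and reference inhibitor for full effect.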 The conditions noted are these: Potency: Plasmodium falciparum HB3 proliferation inhibition.
Assay [11] has as its target Ferritin light chain (Equus caballus) (UniProt P02791). As to the kind of experiment: qHTS Validation Assay for Identification of Novel General Anesthetics (AID 2323). Also: % is scaled to controls: 0 for no effect and ±100 for the full control effect. A digest of the protocol: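 10 uM horse-spleen apoferritin + 1-AMA (50% saturated, PBS); cpd pin-transferred, 10 min RT. Ex 380/Em 535 nm endpoint. Activity normalized between free 1-AMA and 1-AMA/apoferritin; 4-parameter Hill fit of concentration-response.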

Assay [12] has as its target ATP-dependent DNA helicase Q1 (Homo sapiens) (UniProt P46063). Kind of assay: qHTS Validation Assay for Inhibitors of RecQ-Like Dna Helicase 1 (RECQ1) (AID 2353).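 Also: plate controls were DMSO vehicle for no effect and enzyme-free control for full effect.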 A digest of the protocol: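 50 nM RECQ1T1 preincubated 15 min with compound in Tris pH 8.0 buffer with MgCl2, DTT, Tween-20 and 2.5 ug/ml poly(dI-dC); started with 200 nM TAMRA/BHQ-2 forked duplex and 2 mM ATP. Unwinding read as fluorescence (525/598 nm), two reads 2 h apart.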

Assay [13] deals with RecQ-like DNA helicase BLM (Homo sapiens) (UniProt P54132). As to the kind of experiment: qHTS Validation Assay for Inhibitors of Bloom's syndrome helicase (BLM) (AID 2364).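 Also: plate controls were DMSO vehicle for no effect and enzyme-free control for full effect.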 A digest of the protocol: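 Forked 20-bp duplex substrate (200 nM, TAMRA/BHQ-2) plus 2 mM ATP added after 15 min compound preincubation with 50 nM enzyme, pH 8.0, poly(dI-dC) 2.5 ug/ml. Strand separation followed by fluorescence (525/598 nm) over 2 h, normalized to enzyme-free and DMSO controls.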

A short description of assay [14]: Cytometric Cell-Based qHTS for Inhibitors of the mTORC1 Signaling Pathway in MEF (Tsc2-/-, p53-/-) Cells (AID 2660).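 Also: percent of cells above a phospho-rpS6 to PI ratio cutoff in each well; plate controls were DMSO for no effect and rapamycin for full effect.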 An outline of the steps: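 Tsc2-/-, p53-/- MEFs (empty vector) exposed to compound 24 h at 37 C, fixed, stained with Alexa-488 anti-phospho-rpS6 Ser235/236 and propidium iodide. Acumen laser scanning; phospho-S6/PI ratio thresholded against 7.5 nM rapamycin, reported as % positive cells.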

A short description of assay [15]: High Content Imaging Cell-Based qHTS for Inhibitors of the mTORC1 Signaling Pathway in MEF (Tsc2-/-, p53-/-) Cells (AID 2666).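 Also: percent of cells scored positive for phospho-rpS6 Ser235/236 immunostaining by imaging.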 A digest of the protocol: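 Cells were plated, dosed with compound after 24 hrs, and incubated another 24 hrs at 37 degree Celsius. Fixed cells were immunostained for phospho-rpS6 Ser235/236 and counterstained, and the normalized signal was scored as % active cells against rapamycin and DMSO controls.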

Assay [16] can be described thus: High Content Imaging Cell-Based qHTS for Inhibitors of the mTORC1 Signaling Pathway in MEF Cells (AID 2667). Also: potency is read from the fitted curve at half-maximal effect.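 As to activity change, negative = inhibition: Tsc2-/- p53-/- MEFs stably re-expressing wild-type Tsc2 exposed 24 h; plate controls were DMSO wells for no effect and rapamycin control wells for full effect.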 A digest of the protocol:
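Immunofluorescence for rpS6 phosphorylation in MEFs of Tsc2-/-, p53-/- background rescued with WT Tsc2. Compound exposure lasted 24 hrs. Inhibition was scored against rapamycin-treated control wells.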

Assay [17] in a line: Cytometry Cell-Based qHTS for Inhibitors of the mTORC1 Signaling Pathway in MEF cells (AID 2668). Also: potency is read from the fitted curve at half-maximal effect.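 As to activity change, negative = inhibition: Tsc2-/- p53-/- mouse embryonic fibroblasts stably re-expressing wild-type Tsc2; percent cells positive for phospho-rpS6 Ser235/236 relative to propidium iodide stain; plate controls were DMSO wells for no effect and 7.5 nM rapamycin control wells for full effect.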 An outline of the steps:
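Read-out: phospho-rpS6 Ser235/236 immunofluorescence normalized to propidium iodide intensity, scored as % active cells against a rapamycin (7.5 nM) threshold. Cells: Tsc2-/-, p53-/- MEFs stably expressing WT Tsc2, compound-treated 24 hrs at 37 degree Celsius.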

The nature of assay [18]: qHTS Assay for Lipid Storage Modulators (AID 1519; calls by dose curve; as to activity change, negative = inhibition: % is scaled to controls: 0 for no effect and ±100 for the full control effect). As to conditions: Drosophila S3 cells, BODIPY lipid droplet/cell ratio, laser cytometry, cells loaded with oleic acid. An outline of the steps:
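Cells seeded at 5,000 per well were treated with compounds over a concentration series and loaded with oleic acid (400 uM, as added). Lipid droplet fluorescence (488 nm excitation, 500-530 nm channel) was read by laser-scanning cytometry and normalized to 20 uM Triacsin C.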

The nature of assay [19]: qHTS Assay for Modulators of Human Peripheral Myelin Protein 22 (PMP22) Expression/Activity (AID 1967; active = well fitted curve in the direction sought with a large enough effect in the signal ratio; the % refers to the signal ratio;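 also: 0% = untreated cells and 100% end not stated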). An outline of the steps: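 Mouse MSC80 Schwann line, Pmp22 promoter–CBG68 reporter, EF-alpha–CBR internal control. 24h compound exposure, 37 °C/5% CO2, DMEM + 10% FBS. Readout: corrected green/red luminescence ratio, normalized to untreated cells; concentration-response curves fitted and classified.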

The mark [20] stands for this setting: measured here: cell count channel max response.
Setting [21] is: measured here: lipid channel max response.

Ferritin light chain (Equus caballus), sequence (P02791 2-175 limits assumed): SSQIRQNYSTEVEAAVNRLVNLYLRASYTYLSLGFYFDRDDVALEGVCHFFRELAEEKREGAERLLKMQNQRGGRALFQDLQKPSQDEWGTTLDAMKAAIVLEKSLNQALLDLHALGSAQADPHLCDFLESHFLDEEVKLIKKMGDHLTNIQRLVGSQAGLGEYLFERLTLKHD
ATP-dependent DNA helicase Q1 (Homo sapiens), sequence (P46063 whole entry, looked up): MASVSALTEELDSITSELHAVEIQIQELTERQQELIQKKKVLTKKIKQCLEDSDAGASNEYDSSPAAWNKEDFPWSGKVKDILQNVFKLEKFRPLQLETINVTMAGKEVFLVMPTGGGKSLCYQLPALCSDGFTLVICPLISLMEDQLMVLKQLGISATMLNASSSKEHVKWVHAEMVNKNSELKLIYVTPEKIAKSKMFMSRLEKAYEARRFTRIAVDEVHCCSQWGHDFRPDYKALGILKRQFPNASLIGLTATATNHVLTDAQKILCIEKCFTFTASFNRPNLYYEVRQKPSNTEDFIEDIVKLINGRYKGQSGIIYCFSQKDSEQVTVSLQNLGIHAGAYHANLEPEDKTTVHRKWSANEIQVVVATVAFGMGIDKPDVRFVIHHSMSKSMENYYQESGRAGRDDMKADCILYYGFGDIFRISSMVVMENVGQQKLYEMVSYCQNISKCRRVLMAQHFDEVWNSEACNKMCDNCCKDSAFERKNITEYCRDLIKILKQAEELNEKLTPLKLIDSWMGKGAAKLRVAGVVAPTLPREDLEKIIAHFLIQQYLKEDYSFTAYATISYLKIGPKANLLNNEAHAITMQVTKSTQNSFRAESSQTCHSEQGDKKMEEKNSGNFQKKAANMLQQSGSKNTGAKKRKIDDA
DNA repair nuclease/redox regulator APEX1 (Homo sapiens), sequence (P27695 whole entry, looked up): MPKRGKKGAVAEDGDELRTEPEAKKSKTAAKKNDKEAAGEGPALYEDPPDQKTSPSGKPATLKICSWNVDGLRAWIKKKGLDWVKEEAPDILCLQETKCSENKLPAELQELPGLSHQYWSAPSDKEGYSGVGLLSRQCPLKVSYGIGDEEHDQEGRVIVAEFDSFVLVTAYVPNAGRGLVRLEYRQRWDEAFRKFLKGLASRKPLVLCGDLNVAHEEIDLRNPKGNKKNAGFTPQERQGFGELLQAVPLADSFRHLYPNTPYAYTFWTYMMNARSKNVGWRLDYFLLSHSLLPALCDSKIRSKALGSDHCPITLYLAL
RecQ-like DNA helicase BLM (Homo sapiens), sequence (P54132 whole entry, looked up): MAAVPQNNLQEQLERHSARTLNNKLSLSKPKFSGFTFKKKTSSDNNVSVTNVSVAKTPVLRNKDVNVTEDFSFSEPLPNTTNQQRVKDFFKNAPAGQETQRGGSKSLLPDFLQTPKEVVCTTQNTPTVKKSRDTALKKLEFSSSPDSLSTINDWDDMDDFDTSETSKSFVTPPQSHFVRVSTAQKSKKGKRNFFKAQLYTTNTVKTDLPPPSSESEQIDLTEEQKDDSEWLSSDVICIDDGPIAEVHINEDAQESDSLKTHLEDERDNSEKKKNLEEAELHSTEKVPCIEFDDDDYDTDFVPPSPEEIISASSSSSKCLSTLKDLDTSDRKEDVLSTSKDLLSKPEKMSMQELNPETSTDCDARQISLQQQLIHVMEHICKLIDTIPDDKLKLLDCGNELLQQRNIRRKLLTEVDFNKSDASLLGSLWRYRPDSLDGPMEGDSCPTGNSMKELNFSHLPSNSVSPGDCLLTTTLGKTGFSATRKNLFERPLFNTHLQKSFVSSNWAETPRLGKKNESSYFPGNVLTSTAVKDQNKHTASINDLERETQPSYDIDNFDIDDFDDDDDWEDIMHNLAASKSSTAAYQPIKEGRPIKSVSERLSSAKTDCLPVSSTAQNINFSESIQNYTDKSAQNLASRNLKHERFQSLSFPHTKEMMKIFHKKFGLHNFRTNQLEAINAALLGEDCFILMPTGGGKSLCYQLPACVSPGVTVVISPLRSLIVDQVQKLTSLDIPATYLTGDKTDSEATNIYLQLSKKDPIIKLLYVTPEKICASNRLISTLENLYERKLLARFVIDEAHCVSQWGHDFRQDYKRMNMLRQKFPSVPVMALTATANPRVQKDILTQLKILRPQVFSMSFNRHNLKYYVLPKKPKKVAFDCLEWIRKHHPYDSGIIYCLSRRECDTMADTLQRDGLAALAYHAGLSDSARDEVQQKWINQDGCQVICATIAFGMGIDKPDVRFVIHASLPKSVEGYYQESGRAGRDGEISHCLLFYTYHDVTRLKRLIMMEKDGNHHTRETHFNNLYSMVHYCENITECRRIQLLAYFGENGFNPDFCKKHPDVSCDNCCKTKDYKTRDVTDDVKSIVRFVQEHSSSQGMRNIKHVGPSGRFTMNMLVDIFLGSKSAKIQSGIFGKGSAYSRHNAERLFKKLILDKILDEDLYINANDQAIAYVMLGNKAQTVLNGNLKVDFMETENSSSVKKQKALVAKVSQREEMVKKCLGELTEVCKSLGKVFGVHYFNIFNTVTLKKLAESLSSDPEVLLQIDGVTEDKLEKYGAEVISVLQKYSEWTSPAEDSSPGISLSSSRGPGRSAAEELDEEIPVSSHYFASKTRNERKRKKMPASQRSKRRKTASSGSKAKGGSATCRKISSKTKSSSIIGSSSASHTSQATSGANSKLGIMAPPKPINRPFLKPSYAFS

Regarding `Nc1ccncc1`, the call in [1], in [3], in [11], in assay [12] and in assay [14] was inactive. Further, the Potency result in assay [2], in [4], in assay [5], in assay [6], in assay [7] and in assay [8] was “inactive” each time. For the same compound, the Potency entry in [9], in assay [10], in [13], in assay [15], in assay [16] and in [17] was “inactive” each time.

For `CN(C)CCN(C)CCc1ccc(Cl)c(Cl)c1`, the activity change, negative = inhibition in [18] (at 57.5 µM (top of the series)) is -1.09% (inactive). Also, the max response is 4.07% in assay [18] (setting [20]) and 4.59% in assay [18] (setting [21]).

As to `C=C(C)[C@H]1Cc2c(ccc3c2O[C@@H]2COc4cc(OC)c(OC)cc4[C@@H]2C3=O)O1`, the outcome in assay [1], in assay [3], in assay [12] and in [14] was inactive. In addition, the Potency entry in assay [2], in [8] and in assay [15] was “inactive” each time. Also, the Potency in assay [4] is 11.2 µM (active); in assay [5] it was 12.6 µM (active); in assay [9], 8.91 µM (active); in [16] it was 0.0465 µM (active); in assay [17], 0.0585 µM (active).

Turning to `CC[N+]1(C)CCCC(OC(=O)C(O)(c2ccccc2)c2ccccc2)C1` (stereo unspecified), the activity change, negative = inhibition in assay [18] (at 57.5 µM (top of the series)) is 8.59% (inactive). The max response in assay [18] (setting [20]) was 5.8%; in assay [18] (setting [21]) it was 23.3%.

`O=c1[nH]c2ccccc2n1CCCN1CCC(n2c(=O)[nH]c3cc(Cl)ccc32)CC1`: the activity change, negative = inhibition in [18] (at 25.7 µM (top of the series)) is 0.586% (inactive); in assay [18] (at 57.5 µM (top of the series)), 4.6% (inactive) and -5.66% (inactive). Besides, the max response is 2.1% and 12.4% and -15.6% in assay [18] (setting [20]); 4.47% and 17.4% and -21% in [18] (setting [21]). The outcome in assay [1], in assay [3], in assay [11], in [12] and in [14] was inactive. Further, the Potency result in assay [2], in [13], in assay [15] and in assay [16] was “inactive” each time. The Potency is 12.6 µM (active) in [5], 14.1 µM (active) in assay [7], 8.91 µM (active) in assay [8] and 4.47 µM (active) in assay [9].

Regarding `CCn1cc(C(=O)O)c(=O)c2ccc(C)nc21`, the activity change, negative = inhibition in assay [18] (at 25.7 µM (top of the series)) is 1.82% (inactive). For the same compound, the max response in assay [18] (setting [20]) came to 0.0975%; in [18] (setting [21]), 0.934%. The compound was called inactive in [1], in assay [3], in [19], in [11] and in assay [12]. In [2], the Potency result is “inactive”.

With `NCC1(CC(=O)O)CCCCC1`, the values for the activity change, negative = inhibition in assay [18] (at 25.7 µM (top of the series)) and in assay [18] (at 57.5 µM (top of the series)) were -2.01% (inactive) and 1.35% (inactive), respectively. The max response in [18] (setting [20]) was -7.98% and 4.74%; in assay [18] (setting [21]), -6.8% and 4.42%. The call in assay [1], in [3], in [11], in [12] and in [14] was inactive. For the same compound, the Potency entry in assay [2], in assay [4], in assay [5], in assay [6], in assay [7] and in assay [8] was “inactive” each time. Moreover, the Potency entry in [9], in assay [10], in [15], in assay [16] and in assay [17] was “inactive” in each case.
